Common to all, as to experiment: DAPPL (digital affinity profiling via proximity ligation, sequencing); 10 mM Tris-HCl pH 7.5, 50 mM NaCl, 1 mM DTT, 4% glycerol, room temperature, 30 min; GST-TFs on glutathione beads, 16-mer random dsDNA library, 0.1% formaldehyde crosslink after washing; high values mean tight binding
In one experiment the target is T1, FLI1 (Homo sapiens, UniProt Q01543 1-452).
T1 sequence: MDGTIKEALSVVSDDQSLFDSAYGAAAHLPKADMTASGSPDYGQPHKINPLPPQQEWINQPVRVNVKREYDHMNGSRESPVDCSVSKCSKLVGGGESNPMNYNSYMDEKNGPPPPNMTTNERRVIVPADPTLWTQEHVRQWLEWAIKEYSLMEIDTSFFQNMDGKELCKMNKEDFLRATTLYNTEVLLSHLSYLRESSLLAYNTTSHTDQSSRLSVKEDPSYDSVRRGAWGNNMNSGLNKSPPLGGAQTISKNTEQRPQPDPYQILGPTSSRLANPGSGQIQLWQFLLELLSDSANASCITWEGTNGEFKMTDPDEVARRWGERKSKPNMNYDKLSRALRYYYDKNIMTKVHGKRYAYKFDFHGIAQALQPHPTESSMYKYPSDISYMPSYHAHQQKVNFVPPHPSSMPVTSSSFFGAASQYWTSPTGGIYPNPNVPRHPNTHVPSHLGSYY
The note with it: protein: recombinant; tags: N-terminal GST; dsDNA, one strand shown. In a few lines: (§1)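 After expression in yeast as GST fusions, human transcription factors were bound to glutathione beads, DNA-barcoded and mixed with a tag-only sample. The pools were incubated with 200 nmole of a 16-mer random double-stranded DNA library in Tris/NaCl/DTT/glycerol buffer (30 min, room temperature), washed and crosslinked with 0.1% formaldehyde. Proximity ligation with BsaI/T4 ligase ran for 1 h at 37 °C, before PCR amplification and sequencing on an Illumina NextSeq500. Binding signal is a hexamer's read frequency for a factor divided by its frequency for the tag-only sample.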

For the next experiment, the target named is T2, ELK1 (Homo sapiens, UniProt P19419 1-428).
T2 sequence: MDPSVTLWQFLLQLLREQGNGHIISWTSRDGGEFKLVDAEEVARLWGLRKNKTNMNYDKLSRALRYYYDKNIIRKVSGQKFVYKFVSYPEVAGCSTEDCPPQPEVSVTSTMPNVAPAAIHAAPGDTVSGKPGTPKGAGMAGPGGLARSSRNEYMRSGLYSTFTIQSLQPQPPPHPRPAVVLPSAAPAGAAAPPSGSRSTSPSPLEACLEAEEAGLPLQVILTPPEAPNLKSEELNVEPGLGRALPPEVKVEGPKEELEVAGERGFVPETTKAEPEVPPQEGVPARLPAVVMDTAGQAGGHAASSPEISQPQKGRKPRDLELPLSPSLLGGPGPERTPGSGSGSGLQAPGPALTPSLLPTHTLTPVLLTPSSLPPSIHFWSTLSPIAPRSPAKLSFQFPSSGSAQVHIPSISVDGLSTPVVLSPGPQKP
The note with it: protein: recombinant; tags: N-terminal GST; dsDNA, one strand shown. In a few lines: as §1

A further experiment has as its target T3, GABPA (Homo sapiens, UniProt Q06546 1-454).
T3 sequence: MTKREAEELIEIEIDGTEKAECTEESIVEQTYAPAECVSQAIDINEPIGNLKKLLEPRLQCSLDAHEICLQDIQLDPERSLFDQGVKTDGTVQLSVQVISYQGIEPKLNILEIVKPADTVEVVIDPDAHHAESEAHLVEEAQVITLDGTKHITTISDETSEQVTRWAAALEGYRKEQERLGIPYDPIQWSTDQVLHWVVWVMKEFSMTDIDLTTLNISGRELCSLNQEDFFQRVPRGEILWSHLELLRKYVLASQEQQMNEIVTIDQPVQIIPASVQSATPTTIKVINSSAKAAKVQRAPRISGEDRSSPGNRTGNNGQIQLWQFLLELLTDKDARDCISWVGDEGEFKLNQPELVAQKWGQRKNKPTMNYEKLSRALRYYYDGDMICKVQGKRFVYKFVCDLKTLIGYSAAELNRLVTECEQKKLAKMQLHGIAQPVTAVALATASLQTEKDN
The note with it: protein: recombinant; tags: N-terminal GST; dsDNA, one strand shown. In a few lines:
as §1

A further experiment deals with T4, ERG (Homo sapiens, UniProt P11308 1-479).
T4 sequence: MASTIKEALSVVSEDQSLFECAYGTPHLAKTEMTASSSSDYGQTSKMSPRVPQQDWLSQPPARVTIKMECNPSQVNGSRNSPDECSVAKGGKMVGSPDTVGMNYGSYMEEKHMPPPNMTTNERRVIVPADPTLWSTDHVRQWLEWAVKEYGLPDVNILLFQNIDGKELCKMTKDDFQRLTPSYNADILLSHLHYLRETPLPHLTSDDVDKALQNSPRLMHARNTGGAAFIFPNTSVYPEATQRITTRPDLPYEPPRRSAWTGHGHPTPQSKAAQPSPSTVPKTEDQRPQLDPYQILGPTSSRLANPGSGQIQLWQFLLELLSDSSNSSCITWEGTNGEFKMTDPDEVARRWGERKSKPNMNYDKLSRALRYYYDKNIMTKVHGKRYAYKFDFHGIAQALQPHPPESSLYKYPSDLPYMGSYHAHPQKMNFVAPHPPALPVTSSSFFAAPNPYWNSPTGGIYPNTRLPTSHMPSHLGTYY
The note with it: protein: recombinant; tags: N-terminal GST; dsDNA, one strand shown. In a few lines:
as §1

The next experiment concerns the target ELF1 (Homo sapiens, UniProt P32519 1-619). The note with it: protein: recombinant; tags: N-terminal GST; dsDNA, one strand shown. In a few lines:
as §1

A further experiment deals with T5, EHF (Homo sapiens, UniProt Q9NZC4 1-300).
T5 sequence: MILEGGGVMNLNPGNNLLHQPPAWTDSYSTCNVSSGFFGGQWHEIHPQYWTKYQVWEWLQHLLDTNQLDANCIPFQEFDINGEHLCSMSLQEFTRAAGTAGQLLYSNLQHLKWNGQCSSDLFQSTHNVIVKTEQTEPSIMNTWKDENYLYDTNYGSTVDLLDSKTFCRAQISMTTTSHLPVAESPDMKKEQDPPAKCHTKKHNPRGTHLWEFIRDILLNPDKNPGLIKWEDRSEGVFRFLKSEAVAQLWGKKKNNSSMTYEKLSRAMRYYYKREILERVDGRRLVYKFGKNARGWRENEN
The note with it: protein: recombinant; tags: N-terminal GST; dsDNA, one strand shown. In a few lines:
as §1

Another experiment has as its target SPI1 (Homo sapiens, UniProt P17947 1-270). The note with it: protein: recombinant; tags: N-terminal GST; dsDNA, one strand shown. In a few lines:
as §1

In another experiment the target is SPIB (Homo sapiens, UniProt Q01892 1-262). The note with it: protein: recombinant; tags: N-terminal GST; dsDNA, one strand shown. In a few lines:
as §1

The target of another experiment is T6, ELK3 (Homo sapiens, UniProt P41970 1-407).
T6 sequence: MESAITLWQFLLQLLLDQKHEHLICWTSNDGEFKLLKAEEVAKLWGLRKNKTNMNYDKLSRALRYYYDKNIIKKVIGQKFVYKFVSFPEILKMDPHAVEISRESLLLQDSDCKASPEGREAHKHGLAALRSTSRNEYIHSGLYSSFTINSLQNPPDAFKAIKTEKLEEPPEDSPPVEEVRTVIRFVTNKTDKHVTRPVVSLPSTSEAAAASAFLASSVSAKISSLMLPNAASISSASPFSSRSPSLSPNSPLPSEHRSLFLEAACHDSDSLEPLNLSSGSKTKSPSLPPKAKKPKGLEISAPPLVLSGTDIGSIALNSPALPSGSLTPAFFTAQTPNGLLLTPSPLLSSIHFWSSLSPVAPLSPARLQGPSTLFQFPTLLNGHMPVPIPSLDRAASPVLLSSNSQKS
The note with it: protein: recombinant; tags: N-terminal GST; dsDNA, one strand shown. In short, it runs like this:
as §1

A further experiment concerns the target T7, FEV (Homo sapiens, UniProt Q99581 1-238).
T7 sequence: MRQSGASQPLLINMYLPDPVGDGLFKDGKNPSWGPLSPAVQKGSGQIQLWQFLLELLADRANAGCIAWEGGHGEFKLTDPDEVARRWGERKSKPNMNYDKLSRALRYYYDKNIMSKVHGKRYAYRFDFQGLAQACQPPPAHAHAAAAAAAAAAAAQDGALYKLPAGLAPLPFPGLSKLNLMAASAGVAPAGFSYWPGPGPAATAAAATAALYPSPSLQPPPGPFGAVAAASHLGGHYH
The note with it: protein: recombinant; tags: N-terminal GST; dsDNA, one strand shown. In short, it runs like this:
as §1

The target of a further experiment is ETV5 (Homo sapiens, UniProt P41161 1-510). The note with it: protein: recombinant; tags: N-terminal GST; dsDNA, one strand shown. In short, it runs like this: as §1
The target of a further experiment is HSF1 (Homo sapiens, UniProt Q00613 1-529). The note with it: protein: recombinant; tags: N-terminal GST; chain copies: 3; dsDNA, one strand shown. In a few lines:
as §1

In the next experiment the target is T8, SPIC (Homo sapiens, UniProt Q8N5J4 1-248).
T8 sequence: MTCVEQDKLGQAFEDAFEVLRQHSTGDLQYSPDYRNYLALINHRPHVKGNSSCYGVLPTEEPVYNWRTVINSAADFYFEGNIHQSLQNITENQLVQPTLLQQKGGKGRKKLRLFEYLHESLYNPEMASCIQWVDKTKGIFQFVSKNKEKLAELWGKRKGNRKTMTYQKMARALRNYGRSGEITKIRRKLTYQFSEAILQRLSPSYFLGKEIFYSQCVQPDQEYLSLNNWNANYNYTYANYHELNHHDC
The note with it: protein: recombinant; tags: N-terminal GST; dsDNA, one strand shown. In short, it runs like this:
as §1

The next experiment deals with ELF4 (Homo sapiens, UniProt Q99607 1-663). The note with it: protein: recombinant; tags: N-terminal GST; dsDNA, one strand shown. In a few lines: as §1
Another experiment has as its target T9, ELK4 (Homo sapiens, UniProt P28324-2 1-405).
T9 sequence: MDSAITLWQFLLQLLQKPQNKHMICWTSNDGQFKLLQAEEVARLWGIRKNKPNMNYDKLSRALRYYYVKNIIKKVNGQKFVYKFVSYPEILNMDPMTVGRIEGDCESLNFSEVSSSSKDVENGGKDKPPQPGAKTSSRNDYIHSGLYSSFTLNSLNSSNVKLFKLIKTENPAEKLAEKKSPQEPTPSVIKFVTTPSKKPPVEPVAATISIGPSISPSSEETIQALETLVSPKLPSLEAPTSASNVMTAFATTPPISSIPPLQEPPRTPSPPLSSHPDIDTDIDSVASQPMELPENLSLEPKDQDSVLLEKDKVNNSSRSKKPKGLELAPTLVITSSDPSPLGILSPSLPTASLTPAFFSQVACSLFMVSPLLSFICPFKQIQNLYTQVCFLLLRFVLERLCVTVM
The note with it: protein: recombinant; tags: N-terminal GST; dsDNA, one strand shown. In a few lines:
as §1

In the next experiment the target is T10, ETV2 (Homo sapiens, UniProt O00321 1-342).
T10 sequence: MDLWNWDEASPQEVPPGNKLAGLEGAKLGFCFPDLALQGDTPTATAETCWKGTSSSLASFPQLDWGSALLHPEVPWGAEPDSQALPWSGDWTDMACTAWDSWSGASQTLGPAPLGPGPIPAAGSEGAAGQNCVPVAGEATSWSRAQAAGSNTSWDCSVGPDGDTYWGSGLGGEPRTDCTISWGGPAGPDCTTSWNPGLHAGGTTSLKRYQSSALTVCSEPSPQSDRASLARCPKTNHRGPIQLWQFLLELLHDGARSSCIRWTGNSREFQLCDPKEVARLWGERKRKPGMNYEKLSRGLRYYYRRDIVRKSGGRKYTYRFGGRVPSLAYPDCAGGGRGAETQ
The note with it: protein: recombinant; tags: N-terminal GST; dsDNA, one strand shown. In short, it runs like this: as §1

The target of another experiment is T11, ELF3 (Homo sapiens, UniProt P78545 1-371).
T11 sequence: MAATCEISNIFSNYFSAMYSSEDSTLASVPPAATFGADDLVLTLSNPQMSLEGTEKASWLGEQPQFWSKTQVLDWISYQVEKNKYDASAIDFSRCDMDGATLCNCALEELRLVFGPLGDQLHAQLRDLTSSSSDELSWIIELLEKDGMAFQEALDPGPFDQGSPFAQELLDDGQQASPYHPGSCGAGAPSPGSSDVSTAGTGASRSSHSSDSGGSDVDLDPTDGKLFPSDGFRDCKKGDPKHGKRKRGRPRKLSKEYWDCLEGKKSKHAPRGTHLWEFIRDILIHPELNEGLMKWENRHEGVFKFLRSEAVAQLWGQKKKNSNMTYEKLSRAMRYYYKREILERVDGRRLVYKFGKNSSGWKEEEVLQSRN
The note with it: protein: recombinant; tags: N-terminal GST; dsDNA, one strand shown. In a few lines:
as §1

In another experiment the target is ETV1 (Homo sapiens, UniProt P50549 1-477). The note with it: protein: recombinant; tags: N-terminal GST; dsDNA, one strand shown. In short, it runs like this: as §1
Chain of ETV1 (P50549 whole entry): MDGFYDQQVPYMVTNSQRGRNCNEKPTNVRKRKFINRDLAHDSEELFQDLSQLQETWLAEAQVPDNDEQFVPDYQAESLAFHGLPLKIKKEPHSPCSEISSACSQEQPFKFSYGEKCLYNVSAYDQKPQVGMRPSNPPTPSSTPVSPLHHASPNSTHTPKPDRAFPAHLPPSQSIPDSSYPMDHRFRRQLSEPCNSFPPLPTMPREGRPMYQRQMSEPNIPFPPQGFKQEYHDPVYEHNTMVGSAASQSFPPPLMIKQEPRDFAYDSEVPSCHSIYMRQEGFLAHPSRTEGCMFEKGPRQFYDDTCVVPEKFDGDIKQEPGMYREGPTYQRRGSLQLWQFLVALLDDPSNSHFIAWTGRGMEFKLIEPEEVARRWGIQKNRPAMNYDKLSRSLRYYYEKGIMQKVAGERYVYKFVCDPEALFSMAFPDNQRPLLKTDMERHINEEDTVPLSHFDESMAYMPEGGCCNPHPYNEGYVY

Chain of ELF4 (Q99607 whole entry): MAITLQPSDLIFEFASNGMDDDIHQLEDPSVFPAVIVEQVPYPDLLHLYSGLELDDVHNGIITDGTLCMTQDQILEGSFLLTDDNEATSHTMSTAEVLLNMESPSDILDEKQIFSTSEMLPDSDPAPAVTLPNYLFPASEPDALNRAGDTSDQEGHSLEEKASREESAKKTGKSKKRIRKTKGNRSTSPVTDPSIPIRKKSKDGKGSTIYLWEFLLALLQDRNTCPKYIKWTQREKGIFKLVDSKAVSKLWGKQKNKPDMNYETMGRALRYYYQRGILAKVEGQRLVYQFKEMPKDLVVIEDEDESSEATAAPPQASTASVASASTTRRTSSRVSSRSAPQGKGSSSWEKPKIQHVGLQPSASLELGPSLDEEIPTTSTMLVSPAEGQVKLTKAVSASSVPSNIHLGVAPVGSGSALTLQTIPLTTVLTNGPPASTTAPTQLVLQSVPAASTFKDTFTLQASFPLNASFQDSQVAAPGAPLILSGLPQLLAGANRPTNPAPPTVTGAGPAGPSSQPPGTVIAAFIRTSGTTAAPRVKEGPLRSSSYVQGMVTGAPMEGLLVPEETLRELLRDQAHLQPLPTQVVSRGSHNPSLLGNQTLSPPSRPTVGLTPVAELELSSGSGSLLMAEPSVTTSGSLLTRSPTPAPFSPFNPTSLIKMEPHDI
Chain of ELF1 (P32519 whole entry): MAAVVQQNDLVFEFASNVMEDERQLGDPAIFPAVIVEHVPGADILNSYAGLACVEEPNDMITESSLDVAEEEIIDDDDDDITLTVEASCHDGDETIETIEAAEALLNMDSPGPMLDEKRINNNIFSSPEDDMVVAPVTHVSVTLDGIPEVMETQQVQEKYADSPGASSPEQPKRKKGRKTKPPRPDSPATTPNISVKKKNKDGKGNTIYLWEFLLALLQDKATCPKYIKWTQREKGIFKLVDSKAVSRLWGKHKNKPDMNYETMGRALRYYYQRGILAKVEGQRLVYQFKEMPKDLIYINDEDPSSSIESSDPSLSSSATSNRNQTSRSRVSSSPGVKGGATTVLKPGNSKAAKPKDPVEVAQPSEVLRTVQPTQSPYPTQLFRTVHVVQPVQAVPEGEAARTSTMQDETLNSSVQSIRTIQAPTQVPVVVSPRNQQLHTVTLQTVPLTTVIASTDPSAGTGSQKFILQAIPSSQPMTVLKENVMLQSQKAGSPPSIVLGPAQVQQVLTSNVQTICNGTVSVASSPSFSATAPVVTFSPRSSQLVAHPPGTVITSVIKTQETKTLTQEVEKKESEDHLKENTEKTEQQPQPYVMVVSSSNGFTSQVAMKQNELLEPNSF
Chain of ETV5 (P41161 whole entry): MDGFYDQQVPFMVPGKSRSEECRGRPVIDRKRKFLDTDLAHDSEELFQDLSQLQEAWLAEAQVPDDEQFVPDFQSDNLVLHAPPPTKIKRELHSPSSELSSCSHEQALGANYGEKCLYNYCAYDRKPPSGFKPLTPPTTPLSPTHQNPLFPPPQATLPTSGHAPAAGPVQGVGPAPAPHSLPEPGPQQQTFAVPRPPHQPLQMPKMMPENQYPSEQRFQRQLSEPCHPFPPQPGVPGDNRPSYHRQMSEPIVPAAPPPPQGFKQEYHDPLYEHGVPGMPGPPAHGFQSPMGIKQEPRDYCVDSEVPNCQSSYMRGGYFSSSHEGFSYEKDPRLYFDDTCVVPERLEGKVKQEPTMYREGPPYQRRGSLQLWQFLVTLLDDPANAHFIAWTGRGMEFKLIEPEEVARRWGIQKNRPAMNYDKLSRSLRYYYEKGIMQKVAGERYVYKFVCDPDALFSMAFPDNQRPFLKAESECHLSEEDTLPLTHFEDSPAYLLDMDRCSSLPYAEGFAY
Chain of SPIB (Q01892 whole entry): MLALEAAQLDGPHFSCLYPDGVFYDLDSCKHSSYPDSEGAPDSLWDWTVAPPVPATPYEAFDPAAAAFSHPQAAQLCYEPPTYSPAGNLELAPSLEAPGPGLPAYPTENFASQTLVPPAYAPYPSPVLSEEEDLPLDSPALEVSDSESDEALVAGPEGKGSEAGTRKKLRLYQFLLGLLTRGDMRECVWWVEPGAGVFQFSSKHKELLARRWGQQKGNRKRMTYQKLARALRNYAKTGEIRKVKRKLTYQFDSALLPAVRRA
Chain of HSF1 (Q00613 whole entry): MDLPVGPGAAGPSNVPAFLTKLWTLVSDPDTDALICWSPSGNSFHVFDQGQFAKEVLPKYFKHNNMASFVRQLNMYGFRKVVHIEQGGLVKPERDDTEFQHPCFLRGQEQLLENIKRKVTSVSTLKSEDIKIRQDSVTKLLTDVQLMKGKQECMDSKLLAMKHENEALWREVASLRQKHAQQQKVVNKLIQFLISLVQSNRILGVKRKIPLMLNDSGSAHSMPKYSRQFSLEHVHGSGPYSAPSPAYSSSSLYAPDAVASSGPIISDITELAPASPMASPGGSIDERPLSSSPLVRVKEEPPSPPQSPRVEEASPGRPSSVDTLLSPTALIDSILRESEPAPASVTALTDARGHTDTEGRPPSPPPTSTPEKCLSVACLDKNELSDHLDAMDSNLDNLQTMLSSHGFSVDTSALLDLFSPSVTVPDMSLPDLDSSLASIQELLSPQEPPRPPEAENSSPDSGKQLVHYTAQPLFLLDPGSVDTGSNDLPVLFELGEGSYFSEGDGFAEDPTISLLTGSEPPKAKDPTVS

As to ATGTGG, the binding signal with FLI1 is 1.08 fold enrichment (6-mer frequency, TF over GST control); with ELK1 it was 1.05 fold enrichment (6-mer frequency, TF over GST control); in the experiment with GABPA it was 1.11 fold enrichment (6-mer frequency, TF over GST control); with ERG, 1.21 fold enrichment (6-mer frequency, TF over GST control); with ELF1, 1.18 fold enrichment (6-mer frequency, TF over GST control); with EHF it was 1.23 fold enrichment (6-mer frequency, TF over GST control). Moreover, the binding signal with SPI1 is 1.02 fold enrichment (6-mer frequency, TF over GST control); with SPIB, 1.31 fold enrichment (6-mer frequency, TF over GST control); with ELK3, 1.1 fold enrichment (6-mer frequency, TF over GST control); with FEV, 1.2 fold enrichment (6-mer frequency, TF over GST control); with ETV5 it was 1.09 fold enrichment (6-mer frequency, TF over GST control); with HSF1, 1.04 fold enrichment (6-mer frequency, TF over GST control). The binding signal was 1.18 fold enrichment (6-mer frequency, TF over GST control) with SPIC; 1.15 fold enrichment (6-mer frequency, TF over GST control) in the experiment with ELF4; 1.27 fold enrichment (6-mer frequency, TF over GST control) in the experiment with ELK4; 1.28 fold enrichment (6-mer frequency, TF over GST control) with ETV2; 1.26 fold enrichment (6-mer frequency, TF over GST control) in the experiment with ELF3; 1.12 fold enrichment (6-mer frequency, TF over GST control) in the experiment with ETV1.

Values taken from publication PMC7862700, “An all-to-all approach to the identification of sequence-specific readers for epigenetic DNA modifications on cytosine”.
